According to PubChem BioAssay AID1259400 (National Center for Advancing Translational Sciences (NCATS), 2018):
Where “and” joins values, the source holds several entries; their conditions need not be identical. Equal values may be shown once. Among all 350,000 compounds or so, about 2,100 (0.6%) were called active. Roughly 1% stayed inconclusive and do not appear here.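 The calls were made as follows: active = activity change of -60% or lower, but not beyond a set lower limit; inconclusive = change between -60% and -40%, or beyond the set limit; inactive = change above -40%.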 What follows is part of a selection rich in actives, with near analogues and random picks from the rest. More than one record can exist for a structure, and the calls need not agree.

Target: Relaxin receptor 1 (Homo sapiens) (UniProt Q9HBX9)
Sequence (Q9HBX9 whole entry, looked up): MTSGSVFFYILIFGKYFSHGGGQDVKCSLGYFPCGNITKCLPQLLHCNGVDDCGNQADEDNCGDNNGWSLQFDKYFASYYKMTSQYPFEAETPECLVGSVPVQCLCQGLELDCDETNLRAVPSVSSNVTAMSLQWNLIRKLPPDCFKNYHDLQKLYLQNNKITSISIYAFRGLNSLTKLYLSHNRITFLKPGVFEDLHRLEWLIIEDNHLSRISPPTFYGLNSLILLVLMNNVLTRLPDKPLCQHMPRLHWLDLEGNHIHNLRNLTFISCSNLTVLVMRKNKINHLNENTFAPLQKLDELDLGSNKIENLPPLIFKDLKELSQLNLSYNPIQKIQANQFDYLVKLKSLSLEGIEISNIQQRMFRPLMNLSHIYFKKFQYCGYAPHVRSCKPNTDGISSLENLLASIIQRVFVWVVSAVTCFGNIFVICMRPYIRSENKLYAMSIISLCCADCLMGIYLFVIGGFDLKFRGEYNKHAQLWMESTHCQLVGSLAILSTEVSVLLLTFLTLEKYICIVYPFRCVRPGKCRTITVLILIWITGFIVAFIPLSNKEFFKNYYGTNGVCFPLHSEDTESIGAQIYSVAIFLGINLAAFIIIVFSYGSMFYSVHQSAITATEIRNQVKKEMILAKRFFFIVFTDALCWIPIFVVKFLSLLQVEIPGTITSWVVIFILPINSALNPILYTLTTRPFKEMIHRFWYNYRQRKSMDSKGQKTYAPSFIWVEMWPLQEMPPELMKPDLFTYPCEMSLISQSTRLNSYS
Assay: qHTS Assay for Antagonists of the Relaxin Receptor RXFP1
Details: HEK293-RXFP1, relaxin-stimulated cAMP HTRF, 30 min; at 57.5 µM; stronger effect = lower value
Excerpt: The relaxin hormone is involved in the variety of biological functions in normal tissues and diseases. The role of relaxin is well-established in female reproduction and parturition, mammary gland and endometrial development, maintenance of myometrial quiescence during pregnancy. Relaxin signaling through its G protein-coupled receptor (GPCR) RXFP1 results in ECM remodeling through regulation of collagen deposition, cell invasiveness, proliferation and overall tissue homeostasis. […] Recombinant human relaxin (rhRlx) is currently being tested in clinical trials as a protective agent in congestive heart failure, in treating severe preeclampsia, and as an anti-fibrotic agent in various organs. […] Upon relaxin binding RXFP1 activation leads to the activation of adenylate cyclase (AC) via G?s. cAMP will activate PKA, which phosphorylates many signaling proteins. Thus, detection of cAMP increase is an easy and reliable indication of relaxin receptor activation. To screen for antagonists of the relaxin receptor, a HEK293T cell line stably transfected with RXFP1 was used. RXFP1 activation by relaxin in presence of various concentrations of tested compounds was assayed by changes in cAMP levels as detected with a time-resolved fluorescence energy transfer (TR-FRET) cAMP detection kit.
For the primary screening, we used HTRF(R) (Homogenous Time-Resolved Fluorescence) cAMP HiRange assay (Cisbio Bioassays, 62AM6PEJ). Presence of cAMP in the cell lysate disrupts binding between the Cryptate-labeled anti-cAMP and d2-labeled cAMP pair, leading to a decrease in TR-FRET signal. The libraries were screened at two doses (57microM and 11microM), followed by a confirmation of the hits at 7-point serial dilution in the range of final concentrations [57microM - 78nM]. Data were normalized to the controls for basal activity (buffer only) and 100% activity (5 nM porcine relaxin). The EC50 values were determined from concentration-response data modeled with the standard Hill equation. NCGC Assay Protocol Summary: HiHEK (Hawaiian HEK293 LGR7 stably transfected with human RXFP1) were grown in the following media: DMEM+10%FBS+Pen/Strep + Geneticin (1mg/ml). For the assay, the cells were seeded in DMEM+Pen/Strep (with no serum & selective antibiotics) at 2,100 cells/ 3microl/well with MultiDrop Combi dispenser (Thermo Scientific, Logan, UT) onto white tissue culture treated solid bottom1536-well plates (Greiner #789173-F) and allowed to attach/recover overnight at 37 degrees C, 5% CO2. Next, 23nl/well of compound solutions in DMSO were transferred into wells with a pintool (Kalypsis, San Diego, CA). […] EC80 (relaxin at 50pM final concentration) was dispensed to the rest of the plate except columns 1&2 which were used as a negative control (EC0, buffer only), 1microl/well also. The cells were stimulated by relaxin in the presence of compounds for 30 minutes at 37 degrees C, 5% CO2. The detection reagents were prepared individually by dilution in Lysis buffer (supplied with the assay kit) just prior to dispensing. 1microl/well of cAMP-d2 and 1microl/well anti-cAMP-Eu3+-Cryptate antibodies were added simultaneously with BioRAPTR FRDtrade mark Workstation (Beckman Coulter). The plates were incubated at ambient temperature for 30 minutes and, then, FRET signal was read on Envision plate reader (PerkinElmer, Waltham, MA), at wavelengths 340nm (excitation), 615nm & 665nm (emission of donor and acceptor channels respectively).

| SMILES | activity change, negative = inhibition |
| --- | --- |
| CC(C)Cn1c(=O)c2ccccc2n2c(-c3cccc(Cl)c3)nnc12 | -13.9% (inactive) |
| COc1ccc(C(=O)NC2CCCc3c2cnn3-c2cccc(C)c2C)c(OC)n1 (stereo not given) | -116% (active) |
| CCc1nc2nc(C)cc(Nc3ccc(F)c(Cl)c3)n2n1 | -7.58% (inactive) |
| Cc1cc(C)cc(OC(C)C(=O)Nc2nc3c(s2)CCCC3)c1 (stereo not given) | -103% (active) |
| COc1ccc(S(=O)(=O)NCC(c2ccc(N(C)C)cc2)N2CCc3ccccc32)cc1OC (stereo not given) | -3.43% (inactive) |
| Cc1ccc(CN2CCc3nc(N4CCN(C)CC4)ncc3C2)cc1 | -7.68% (inactive) |
| O=C(Nc1ccccc1Cl)/C(Cl)=C(\Cl)S(=O)c1ccccc1 (stereo not given) | -106% (active) |
| COc1ccc(N2CCN(C(=O)C3CCCN(C(=O)c4cc5sccc5n4C)C3)CC2)cc1 (stereo not given) | -23.3% (inactive) |
| O=C(CCl)Nc1cccc(CP(=O)(c2ccccc2)c2ccccc2)c1 | -12.2% (inactive) |
| Cc1cc2c(cc3c(SCc4cccc(Cl)c4)nnc(C)n32)o1 | -4.3% (inactive) |
| CC(=N\NC(=O)c1cc(Br)ccc1O)/C(=N/O)C(=O)Nc1ccccc1 | -80.9% (active) |
| CCOC(=O)C1Cn2c(nc3c(c2=O)C(C)(CC)Cc2ccccc2-3)S1 (stereo not given) | -6.89% (inactive) |
| O=C(NNC(=O)C1CCN(c2ncccn2)CC1)c1ccccc1 | 0.68% (inactive) |
| CCOC(=O)c1c(S(=O)(=O)NCC(=O)Nc2ccc(Cl)c(C(F)(F)F)c2)c(C)n(C)c1C | -8.26% (inactive) |
| O=C(N/N=C/c1ccco1)c1csc2c1CCCC2 | -11.1% (inactive) |
| CC(C)c1ccc(C2CC(=O)N3CN(C4CCCCC4)CSC3=C2C#N)cc1 (stereo not given) | -4.73% (inactive) |
| CCOC(=O)c1[nH]c(C)c(CCC(=O)N2CCN(c3ccccc3)CC2)c1C | -8.52% (inactive) |
| O=C(CN1CCSc2ccccc21)N1CCN(c2ccccc2)CC1 | -6.69% (inactive) |
| CN1C(=O)c2ccccc2Sc2ccc(NC(=O)Cc3ccc(Cl)cc3)cc21 | -36% (inactive) |
| CCC(CC)NC(=O)/C=C/c1cccc([N+](=O)[O-])c1 | 5.58% (inactive) |
| CCCCN1C(=O)C(C)=C(C)C1OCCc1ccc(OC)c(OC)c1 (stereo not given) | -1.03% (inactive) |
| CN1CC[C@H](c2c(O)cc(O)c3c(=O)cc(-c4ccccc4Cl)oc23)[C@H](O)C1 | -7.55% (inactive) |
| CC(C)(C)c1ccc(S(=O)(=O)Nc2ccc(O)c(Sc3nc4ccccc4s3)c2)cc1 | -31% (inactive) |

| SMILES | activity change, negative = inhibition |
| --- | --- |
| COc1ccc(CCNC(=O)c2cn(C)c3ccc(S(=O)(=O)N(C)C4CCCCC4)cc3c2=O)cc1OC | -10.4% (inactive) |
| COC(=O)/C=C\C(=O)Nc1cccc([N+](=O)[O-])c1 | -90.5% (active) |
| Cc1ccc(C2CCN(C(=O)c3cnn(-c4ccccc4Cl)c3C3CCN(C(=O)OC(C)(C)C)CC3)C2)cc1 (stereo not given) | -70.8% (active) |
| O=C(c1ccco1)n1nc(-c2ccc(Cl)cc2)nc1NCc1ccccc1 | -6.49% (inactive) |
| CC(=O)c1ccc(N2CCN(c3nc4c(S(=O)(=O)c5ccccc5)nnn4c4ccc(Cl)cc34)CC2)cc1 | -10.3% (inactive) |
| c1ccc(CCc2ccccn2)cc1 | -14.5% (inactive) |
| Cc1ccccc1NC(=S)NC(=O)Cc1ccc(Cl)cc1 | -24.7% (inactive) |
| COc1ccc(Cl)cc1N(CC(=O)N/N=C/c1ccc(OCC(N)=O)cc1)S(C)(=O)=O | -77.6% (active) |
| CC(=O)OC1=C(C(C)=O)N(Cc2ccccc2)S(=O)(=O)c2ccccc21 | -3.88% (inactive) |
| O=C(Cn1nc(Cc2cccnc2)c2ccccc2c1=O)N1CCN(c2ccccc2F)CC1 | 5.94% (inactive) |
| O=C(NNc1nc(N2CCCC2)nc(N2CCCC2)n1)c1ccccc1 | -63.3% (active) |
| COc1cc(OC)c(OC)cc1/C=C/c1nc2ccccc2c(=O)n1-c1ccc(Br)c(C)c1 | -16.8% (inactive) |
| COC(=O)c1ccc(NCc2cc(O)ccc2O)cc1 | -28.1% (inactive) |
| Cc1ccccc1NC(=O)CSC(=O)c1ccccc1 | -0.348% (inactive) |
| c1ccc(CN=C2Nc3ccccc3CS2)nc1 | -70.7% (active) |
| O=C(Nc1ccc(Oc2ccccc2)cc1)C1CCN(S(=O)(=O)c2ccc(Cl)cc2)CC1 | -26.7% (inactive) |
| CCn1c(C)c(C)c2cc(C(=O)NCCc3cc(OC)ccc3OC)ccc21 | -30.2% (inactive) |
| Cc1ccc(NC(=O)CCCn2c(=O)c3cccn3c3ccccc32)cc1Cl | -24.4% (inactive) |
| CCOC(=O)c1c(NC(=O)CSc2nnc(CNc3ccc(C)cc3C)o2)sc(C)c1C | -10.8% (inactive) |
| Cc1[nH]c2ccccc2c1C(=O)COC(=O)c1c(-c2ccccc2)noc1C | -27.9% (inactive) |
| COc1ccc(CNC(=O)c2ccc(NC(=O)N3CC4CCCN4c4ccccc43)cc2)cc1 (stereo not given) | -9.24% (inactive) |
| CCOc1ccc(N(CC)S(=O)(=O)N2CCCC(C(=O)NCc3ccc(Cl)cc3)C2)cc1 (stereo not given) | -18.5% (inactive) |
| O=C(NCCS(=O)(=O)N1CCN(c2ccc(F)cc2)CC1)c1ccccc1Br | -4.07% (inactive) |

| SMILES | activity change, negative = inhibition |
| --- | --- |
| O=C(C1CCC(Cn2c(=O)c3sccc3n(Cc3ccccc3F)c2=O)CC1)N1CCCCC1 (stereo not given) | -8.5% (inactive) |
| CCN(CC)S(=O)(=O)c1nnc(NC(=O)COc2ccccc2Cl)s1 | -10.5% (inactive) |
| Cc1c(Cl)cccc1-c1ccc(CNCCCSc2nnnn2C)o1 | -6.68% (inactive) |
| CC(C)c1ccc(NC(=O)c2ccc3c(O)c(S(=O)(=O)c4ccccc4)c(=O)[nH]c3c2)cc1 | -14% (inactive) |
| CCOC(=O)c1ccc(NC(=O)c2c(NCc3cccs3)sc3c2CCCC3)cc1 | -24.5% (inactive) |
| N/C(=N\OC(=O)c1ccc([N+](=O)[O-])cc1)c1ccccn1 | 8.07% (inactive) |
| O=S(=O)(NCCS(=O)(=O)N1CCN(c2ccccc2)CC1)c1ccc(F)cc1 | -74.9% (active) |
| Cc1cccc(NC(=O)Nc2ccc3c(c2)OCO3)n1 | 6.53% (inactive) |
| CC(=O)Nc1cccc(C(=O)OCC(=O)Nc2nnc(-c3ccccc3)o2)c1 | -4.64% (inactive) |
| CCCNC(=O)CCC(=O)N1Cc2ccccc2Oc2ncccc21 | -2.12% (inactive) |
| O=C(Nc1nnc(S(=O)(=O)N2CCCc3ccccc32)s1)c1cccc(F)c1 | -23.2% (inactive) |
| COc1ccc(NC(=O)NC(C)c2c(-n3cccc3)sc(C)c2C)cc1OC (stereo not given) | -9.76% (inactive) |
| COC(=O)C(NC(C)=O)(Nc1nc2c(s1)CCCC2)C(F)(F)F (stereo not given) | -2.87% (inactive) |
| COc1ccc(Cl)cc1N(CC(=O)N1CCCCC1)S(C)(=O)=O | 15.3% (inactive) |
| O=C(NCCCO)c1nn(-c2ccc(Cl)cc2)nc1CO | -16.3% (inactive) |
| CCN1CCN(C(c2ccc(C)cc2)c2c(O)cc(C)n(Cc3ccco3)c2=O)CC1 (stereo not given) | -15.2% (inactive) |
| FC(F)(F)c1cccc(N/N=C/c2ccccc2)c1 | 6.38% (inactive) |
| COCC(C)NS(=O)(=O)c1ccc(N2CCCCS2(=O)=O)cc1 (stereo not given) | -3.31% (inactive) |
| COc1ccc(C)cc1N(C)C(=O)c1c(C)oc2ncnc(N3CCOCC3)c12 | -0.158% (inactive) |
| COc1cc(CNC2CCCCC2)c(Br)cc1OC1CCCC1 | -7.24% (inactive) |
| O=C1/C(=C/c2ccc(F)cc2)SC(=S)N1CCCC(=O)N1CCCCC1CCO (stereo not given) | -99.6% (active) |
| O=C(NNC(=O)c1ccc(-c2ccccc2)cc1)Nc1ccccc1 | -86.2% (active) |
| CC(C)c1ccc(Nc2nnc(SCC(=O)c3nnc(-c4ccccc4)o3)s2)cc1 | -83.3% (active) |

| SMILES | activity change, negative = inhibition |
| --- | --- |
| Cc1ccc(-n2ncc3c(NCCCn4ccnc4)ncnc32)cc1Cl | -9.38% (inactive) |
| COc1cccc(C(c2c(O)cc(C)n(Cc3ccco3)c2=O)N2CCN(c3ccccc3)CC2)c1 (stereo not given) | -4.37% (inactive) |
| O=C(CCS(=O)(=O)c1cc(Br)cc2c1N(C(=O)C1CC1)CC2)Nc1ccc(Br)cc1F | 2.95% (inactive) |
| COc1cc(C(=O)NCc2ccc3c(c2)cc(C)n3C)cc(OC)c1OC | 12% (inactive) |
| Cc1ccccc1N/C(SCc1ccc(Cl)cc1)=C(/C#N)C(N)=O | -65.6% (active) |
| CCOC(=O)c1c(NC(=O)CSc2nnc(Cc3csc(N)n3)n2C)sc(C)c1C | -1.84% (inactive) |
| CCOC(=O)c1c(C)oc2nc(C)nc(N(CC(C)C)CC(C)C)c12 | -27.5% (inactive) |
| Cc1cccc(N2CCN(C(=O)c3cnc(N4CCCC4)nc3C)CC2)c1C | -77.6% (active) |
| COc1ccc(N2CCN(C(=O)CSCc3nc(-c4ccccc4Cl)oc3C)CC2)cc1 | -64.6% (active) |
| O=S(=O)(NCCS(=O)(=O)N1CCN(c2ccccc2)CC1)c1ccc(Cl)cc1 | -36.9% (inactive) |
| Cc1ccnc(SCC(N)=O)n1 | -83.8% (active) |
| CCC(CC)C(=O)N1CCN(c2cccc(C)c2C)CC1 | -5.41% (inactive) |
| O=C(COC(=O)c1ccccn1)NNC(=O)c1ccc(Br)cc1 | -5.4% (inactive) |
| CCn1cc(C(=O)N2CCN(c3cc(Cl)ccc3C)CC2)c(=O)c2cc(S(=O)(=O)N3CCCC3)ccc21 | -1.04% (inactive) |
| Cc1cc(NC(=O)CSc2nnc(-c3ccc(Cl)s3)o2)no1 | -21% (inactive) |
| Cc1ccc(CNC(=O)CCC(=O)N2Cc3ccccc3Oc3ncccc32)cc1 | 0.223% (inactive) |
| CCC(=O)N1CCc2cc(Br)cc(S(=O)(=O)CCC(=O)NCCc3ccc(OC)c(OC)c3)c21 | -17.8% (inactive) |
| C#CCOc1ccc(/C=C2/C(=O)NN(c3ccccc3)C2=O)cc1OC | -66.6% (active) |
| COc1ccc(Cn2ccn(Cc3cccc(OC)c3)c(=O)c2=O)cc1 | 1.35% (inactive) |
| Cc1ccccc1CN1C(=O)c2ccccc2Sc2ccc(C(=O)NCCCN3CCOCC3)cc21 | -22.1% (inactive) and -63.9% (active) |
| Cc1ccc(NC(=O)c2ccco2)cc1 | -9.99% (inactive) |
